Test results as given in article PMC7819943, “Rice protein-binding microarrays: a tool to detect cis-acting elements near promoter regions in rice”.
The full ranking holds about 68,000 sequences; the median of “fluorescence intensity (a.u.)” is about 9,100, and the highest 2% start at about 16,000. This is one part of a sample in which the highest values are shown more often than they occur.

What follows are sequences tested against OsWRKY34 (Oryza sativa, UniProt Q0JBA9 1-250) (assay: protein-binding microarray (RPBM); PBS, 2% BSA, 51.3 ng/ul salmon testes DNA, 50 uM zinc acetate, 200 nM TF, 25 C, 1 h; high values mean tight binding). Conditions: protein: recombinant; tags: N-terminal polyhistidine and DsRed monomer fusion (pET32a); label: CyDye5-dUTP incorporated in the synthesized complementary strand; 3' TTTTT single-stranded linker to array surface; dsDNA, one strand shown.
Sequence of OsWRKY34 (Q0JBA9 entry or part of it): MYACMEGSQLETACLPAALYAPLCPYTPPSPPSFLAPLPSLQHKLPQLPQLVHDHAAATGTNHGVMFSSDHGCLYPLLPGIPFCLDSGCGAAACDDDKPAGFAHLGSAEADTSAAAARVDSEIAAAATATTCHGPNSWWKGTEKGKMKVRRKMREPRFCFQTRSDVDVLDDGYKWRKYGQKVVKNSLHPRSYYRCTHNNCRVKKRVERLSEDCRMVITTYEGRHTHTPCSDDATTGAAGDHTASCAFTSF
How it was run: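 Polyhistidine-tagged DsRed fusions of transcription factors, joined at the N-terminus, were expressed in E. coli BL21-CodonPlus and isolated on Ni–NTA. They were incubated at 200 nM for 1 h at 25 °C on a custom Agilent array, double-stranded and BSA-blocked, in PBS with 2% BSA, salmon testes DNA and 50 µM zinc acetate. The binding signal is per-feature fluorescence intensity (arbitrary units) read on an Axon 4000B scanner after washing.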

Sequence	binding signal
TTTGTTTTTTTTGCTTATTTAGTTTTTTTTTCAGCTTTTTCGGAGTCACCTAGTGCAG	17300 fluorescence intensity (a.u.)
CTCTCGCCCTTCGCGCTGACCTCCTCACAGCTGCTCTCGCCGGAGTCACCTAGTGCAG	8440 fluorescence intensity (a.u.)
CTATCGCCACCTTTTGCCTTGATTTCTCCTTATTGCTAAACGGAGTCACCTAGTGCAG	14600 fluorescence intensity (a.u.)
CTATATATTTACCCACTGTATACCTCTGTCATGAAAGCATCGGAGTCACCTAGTGCAG	11500 fluorescence intensity (a.u.)
TAAGGGATGGGATGGTTGGCTTGGATCGAGTATATTTCTTCGGAGTCACCTAGTGCAG	18900 fluorescence intensity (a.u.)
TGTAGTTGTGAGTGTATTCGTTTGTACTGTTTTTTTTATACGGAGTCACCTAGTGCAG	11900 fluorescence intensity (a.u.)
TTAGCACATGTTTGACCGTTCGTCTTATTCAAAATTTTTTCGGAGTCACCTAGTGCAG	12600 fluorescence intensity (a.u.)
TTTGATCTTGTGGTGGTTTGGGTGATCGGTGGCGATGGGGCGGAGTCACCTAGTGCAG	11000 fluorescence intensity (a.u.)
GCCTTTTTCTTGCGTGTAGGTTGTTCTGTTGAGAGAAAGACGGAGTCACCTAGTGCAG	17700 fluorescence intensity (a.u.)
GCGGTGGAGGGCCGGCGGAGAGGGGAGCAGCGGTGGAGGGCGGAGTCACCTAGTGCAG	11000 fluorescence intensity (a.u.)
CGCCTCCGCCTCCGTCGACTCCGCGCCTCCGCCGCCACCCCGGAGTCACCTAGTGCAG	15100 fluorescence intensity (a.u.)
CCTAGTCGGCTTCGCCTCCGCTTCCTCGTCTCGTCTCCCTCGGAGTCACCTAGTGCAG	8160 fluorescence intensity (a.u.)
ATGTTGTCGTGTATCATTTGTTTTTCTTATGTTATTTTCTCGGAGTCACCTAGTGCAG	10700 fluorescence intensity (a.u.)
CTTCCTTCCTAACGTATCGCCCACATTCCTCCACGTCTCCCGGAGTCACCTAGTGCAG	8980 fluorescence intensity (a.u.)
TTTTTTGTCGGACTTTTTTCTTCATTTTTTACCTCTTTTGCGGAGTCACCTAGTGCAG	16900 fluorescence intensity (a.u.)
CTACACTGTCTTGCTCGCTCATTGTCTCTCTCTGCATTTGCGGAGTCACCTAGTGCAG	8580 fluorescence intensity (a.u.)
TTTCTCACATGTTTGACCATTCGTCTTATTCAAAAATTTTCGGAGTCACCTAGTGCAG	12800 fluorescence intensity (a.u.)
GTGGTGGTGGTGGTGGTGGTGGTGGTGGTGCACGGCCATGCGGAGTCACCTAGTGCAG	16400 fluorescence intensity (a.u.)
AGTTCTTGGAGTCACATGGTTGGTGGTGGTGTGGGCAGTTCGGAGTCACCTAGTGCAG	14200 fluorescence intensity (a.u.)
CTCCCGAGGAAGATGACGAGGAGTCAGTCAACAGTTGACTCGGAGTCACCTAGTGCAG	8130 fluorescence intensity (a.u.)

Sequence	binding signal
AAAGTGATGTGGTGGTGGAGTTGTGGGTATATGATTTTATCGGAGTCACCTAGTGCAG	8790 fluorescence intensity (a.u.)
TTTCGTCAGCTGATCGTATATTGACCTTTTCTGTCTCTGTCGGAGTCACCTAGTGCAG	10500 fluorescence intensity (a.u.)
CTTGTGGCTTGTGCAATTCTGTTTCATCGAGTTTGTTAACCGGAGTCACCTAGTGCAG	8830 fluorescence intensity (a.u.)
TCCACAACTGATTTTATTCCGACTTGTTTTTTTTTCTTTTCGGAGTCACCTAGTGCAG	10800 fluorescence intensity (a.u.)
TTTCTTCCATACTGAAATGTGTATCTTAGCTACTGAAGCTCGGAGTCACCTAGTGCAG	8440 fluorescence intensity (a.u.)
CTTCTCTCCTCTCCGCTGTGGTTTCTTGCTGGTTCTTGGACGGAGTCACCTAGTGCAG	10400 fluorescence intensity (a.u.)
GCCATCTCGCCTAAATAAAACCGCGCTACCCATCGACCGACGGAGTCACCTAGTGCAG	9280 fluorescence intensity (a.u.)
GTGGGGCTCGGGTTCCGGCCGGTGTAGGGGAGGGGAGATGCGGAGTCACCTAGTGCAG	15700 fluorescence intensity (a.u.)
ATTGCATCGCCCATTTCGCTCATGGATCAGTAGGTAGCCACGGAGTCACCTAGTGCAG	8190 fluorescence intensity (a.u.)
GCTGCTGCTGCCGCCCGGCCGCCACCCGTGACCCGCGCCACGGAGTCACCTAGTGCAG	8860 fluorescence intensity (a.u.)
TATGCATCACCTCGTAATCCACAACTGACTTACCCTTTCTCGGAGTCACCTAGTGCAG	12300 fluorescence intensity (a.u.)
AATCCCCGCACGCGTCTTTACTTCGCCTTCGTCTTTCCTCCGGAGTCACCTAGTGCAG	9340 fluorescence intensity (a.u.)
TTAATGTATGACGCCGTTGACTTTTTAATCAACGTTTGACCGGAGTCACCTAGTGCAG	25900 fluorescence intensity (a.u.)
CCTGTAATACTTTTGTTAATTCGATCCTACTACATCTTTACGGAGTCACCTAGTGCAG	10400 fluorescence intensity (a.u.)
GCCCTACTCTACCCCTAGCCCTCCGCGCGGCTGCCGTCGACGGAGTCACCTAGTGCAG	8970 fluorescence intensity (a.u.)
AGGTTATTTTTTCCTTACCTTTTTTTTTTCTGATACTACTCGGAGTCACCTAGTGCAG	9920 fluorescence intensity (a.u.)
TCCACGTTGACCACATCGCGTCACACCGTCCACGACTTTTCGGAGTCACCTAGTGCAG	12700 fluorescence intensity (a.u.)
TGAATGCACCATGTCTTTTGCTCCGTCCGTCATAAAAAAACGGAGTCACCTAGTGCAG	8950 fluorescence intensity (a.u.)
GCGGTGGTGGTGGGCTTAGTGGAGGCGGAGGCGGCTGAGGCGGAGTCACCTAGTGCAG	17400 fluorescence intensity (a.u.)
CGCTTCGCTGACGGTTGTGTGTTGGTGGGTGCAGGGGTGCCGGAGTCACCTAGTGCAG	12700 fluorescence intensity (a.u.)

Sequence	binding signal
ATGGAGGCGGTGGTCGGAGGTGGCAGACGATGCTCGGGGACGGAGTCACCTAGTGCAG	8040 fluorescence intensity (a.u.)
CAGCTCGAGCTGTTTGCTTGTGGGGTTCTTGTTTTTCTTTCGGAGTCACCTAGTGCAG	8020 fluorescence intensity (a.u.)
CTTTTCTTTTCAATTTTTTGAGCGTTGACCATACTTAAATCGGAGTCACCTAGTGCAG	14800 fluorescence intensity (a.u.)
GGTTTCGGTTAACTTTTGTGCACACTCGCCAGTGAGAGTTCGGAGTCACCTAGTGCAG	12300 fluorescence intensity (a.u.)
TCAAACATTTAAAAAAAAAGTCAACGGCGTCAAATATTTTCGGAGTCACCTAGTGCAG	8470 fluorescence intensity (a.u.)
CTTCGGTGTACTTTTTTCTTTTCTAGTTCCTGGTTCTAATCGGAGTCACCTAGTGCAG	18000 fluorescence intensity (a.u.)
CCCCAAAATTTTTCACCATGTCACATCAAACGTTTGAACACGGAGTCACCTAGTGCAG	8490 fluorescence intensity (a.u.)
GATCATCTGTTCCACCCGCCACCCGCCACCCGCCACAATCCGGAGTCACCTAGTGCAG	13200 fluorescence intensity (a.u.)
GGATTTTTGACGGGGTTTTGCAACGGACTTGACTTGTTTACGGAGTCACCTAGTGCAG	8320 fluorescence intensity (a.u.)
AGTTGTTCTTCTCAGCAGGTTGCTGTCATCTTAGACTTTTCGGAGTCACCTAGTGCAG	8410 fluorescence intensity (a.u.)
AGGAGGCGCTACCTTCTATTCCTCACCGGCTCACCGCTATCGGAGTCACCTAGTGCAG	9700 fluorescence intensity (a.u.)
GCGGCGCGGCGGGGAGGAGGGAGGGGTGGCGTTGAGGTGGCGGAGTCACCTAGTGCAG	19300 fluorescence intensity (a.u.)
CTTCTTTCTCAATATGTGATTTTCTTTCCTTAATCTCGTTCGGAGTCACCTAGTGCAG	8680 fluorescence intensity (a.u.)
GTGCCTAACAATCTGCTGCTTTTTACCCGCCAAGTATCTTCGGAGTCACCTAGTGCAG	8180 fluorescence intensity (a.u.)
GGGTCGGTTTCTCTCTTGCTGTCTTCTCGATCGATCGATGCGGAGTCACCTAGTGCAG	20200 fluorescence intensity (a.u.)
ACAAATGGTCAAACGTTGATAAAAAAGTCAACGGCGTCATCGGAGTCACCTAGTGCAG	20600 fluorescence intensity (a.u.)
GCTTCTCCATCTCGCATCTGCTGCCTCCTAATTTGCTTCGCGGAGTCACCTAGTGCAG	10000 fluorescence intensity (a.u.)
GCCCTTTTCACGGTTTTTCCTGATCTTTCTGGGCTTTCTCCGGAGTCACCTAGTGCAG	18800 fluorescence intensity (a.u.)
GAGTGCCTATTCAATTGCCTTTTGTTTGTCAACGTTTCTCCGGAGTCACCTAGTGCAG	8080 fluorescence intensity (a.u.)
